Measurements from PubChem BioAssay (NCI).
Compounds without any hit were thinned out: in the full panel of roughly 83,000, 20% have a hit.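 For each line, cells grew in 96-well plates with the test compound present at a single concentration for 48 hours.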 Unmarked numbers belong to inactive results. Calls of active or inactive are those of the source. How the source made its calls: active means growth percent below 10; inactive means the rest.

How the values were obtained:
Test in all cases: NCI-60 one-dose screen, 48 h (100 = growth as untreated, 0 = no growth, -100 = all killed)
Details in all cases: 10 µM unless noted
MOLT-4 leukemia = test system: MOLT-4 leukemia
SR leukemia = test system: SR leukemia
RPMI-8226 leukemia = test system: RPMI-8226 leukemia
OVCAR-8 ovarian = test system: OVCAR-8 ovarian
OVCAR-5 ovarian = test system: OVCAR-5 ovarian
OVCAR-4 ovarian = test system: OVCAR-4 ovarian
SK-OV-3 ovarian = test system: SK-OV-3 ovarian
IGROV1 ovarian = test system: IGROV1 ovarian
OVCAR-3 ovarian = test system: OVCAR-3 ovarian
HS 578T breast = test system: HS 578T breast
NCI/ADR-RES ovarian = test system: NCI/ADR-RES ovarian
T-47D breast = test system: T-47D breast
BT-549 breast = test system: BT-549 breast
MDA-MB-435 melanoma = test system: MDA-MB-435 melanoma
SW-620 colon = test system: SW-620 colon
MCF7 breast = test system: MCF7 breast
HCT-116 colon = test system: HCT-116 colon
HCC-2998 colon = test system: HCC-2998 colon
KM12 colon = test system: KM12 colon

Row | SMILES | growth (MOLT-4 leukemia) | growth (SR leukemia) | growth (RPMI-8226 leukemia) | growth (OVCAR-8 ovarian) | growth (OVCAR-5 ovarian) | growth (OVCAR-4 ovarian) | growth (SK-OV-3 ovarian) | growth (IGROV1 ovarian) | growth (OVCAR-3 ovarian) | growth (HS 578T breast) | growth (NCI/ADR-RES ovarian) | growth (T-47D breast) | growth (BT-549 breast) | growth (MDA-MB-435 melanoma) | growth (SW-620 colon) | growth (MCF7 breast) | growth (HCT-116 colon) | growth (HCC-2998 colon) | growth (KM12 colon)
1 | COC(=O)[C@@H](C)C[C@H](Cc1ccccc1)NC(=O)c1nc([C@@H](C[C@H](C(C)C)N(C)C(=O)[C@@H](NC(=O)[C@H]2C[C@H](O)CCN2C)C(C)C)OC(C)=O)sc1C(C)C | 11% | 3.04% (active) | -4.65% (active) | 10.6% | 33.4% | 35.6% | 2.1% (active) | 10.2% | 2.66% (active) | 6.61% (active) | 38.9% | 78.5% | -30.8% (active) | -48.3% (active) | 21.9% | 18.7% | 2.56% (active) | 14.1% | 0.729% (active)
2 | CC[C@H](C)[C@@H]([C@@H](CC(=O)N1CCC[C@H]1[C@H](OC)[C@@H](C)C(=O)N[C@H](C)[C@@H](O)c1ccccc1)OC)N(C)C(=O)[C@@H](NC(=O)[C@@H](NC)C(C)C)C(C)C | 18.3% | 13.8% | 26.5% | 21% | 60.9% | 36.2% | 14.1% | 18.1% | -13.9% (active) | 28.9% | -2.45% (active) | 87.3% | 6.48% (active) | 2.42% (active) | 32.8% | 15.3% | 7.3% (active) | 9.29% (active) | 15.3%
3 | CC(C)=CCC[C@H](C(=O)O)[C@@H]1CC[C@]2(C)C3=C(CC[C@@]12C)[C@@]1(C)CC[C@H](O)C(C)(C)[C@@H]1CC3 | 88.6% | 91.8% | 88.8% | 96.4% | 96.8% | 103% | 96.7% | 103% | 107% | 99.9% | 102% | 92.5% | 75.2% | 103% | 105% | 88.9% | 78.5% | 100% | 99.7%
4 | CCC(CC)CC1(C)CC2(C)CCOC2OO1 (centres undefined) | 113% | 113% | 103% | 102% | 113% | 95.4% | 111% | 114% | 115% | 92.6% | 104% | 97.8% | 112% | 109% | 104% | 104% | 108% | 93.4% | 111%
5 | CC[C@]12C=CCN3CC[C@]4(C(=C(C(=O)OC)C1)Nc1cc(OC)c(OC(C)=O)cc14)[C@@H]32 | 9.7% (active) | 7.64% (active) | 7.27% (active) | 5.97% (active) | 43% | 38.6% | 2.29% (active) | 26.3% | 14.1% | 46.7% | 9.28% (active) | 51.4% | 3.35% (active) | 3.75% (active) | 15.8% | 13.1% | 12% | 12.8% | 9.09% (active)
6 | COC(=O)CC[C@H](Cc1ccccc1)NC(=O)c1csc([C@@H](C[C@H](C(C)C)N(C)C(=O)[C@@H](NC(=O)[C@H]2CCCCN2C)C(C)C)OC(C)=O)n1 | 9.45% (active) | 13.9% | 37.3% | 28.1% | 76.2% | 52.3% | 35.4% | 15.3% | -3.19% (active) | 38.2% | 30.4% | 77.8% | -22.4% (active) | 1.58% (active) | 35.8% | 17.1% | 20.8% | 42.4% | 24.8%
7 | COc1ccc(O)c(CNC(=O)CN2CCCC2=O)c1 | 101% | 98.5% | 99.4% | 106% | 95.1% | 103% | 112% | 104% | 103% | 94% | 97.8% | 99.4% | 98.7% | 101% | 101% | 102% | 98.8% | 98.6% | 101%
8 | Cn1cc(-c2csc(-c3cn(CCN4CCOCC4)c4ccc(F)cc34)n2)c2cccnc21 | 4.03% (active) | 33.7% | 0.0619% (active) | 4.93% (active) | 75.3% | 30.5% | 78.7% | 21% | 32.3% | 60.4% | 5.84% (active) | -17.7% (active) | 10.8% | 32.2% | 44.9% | 8.93% (active) | 36.9% | 86.7% | 22.3%
9 | COc1ccc2c(c1)c(C1(O)CC(CSC#N)OC1=O)cn2C(=O)c1ccc(Cl)cc1 (centres undefined) | 93.2% | 84.8% | 91.9% | 98.8% | 99.4% | 101% | 109% | 77.2% | 108% | 101% | 92.5% | 100% | 97.6% | 98.9% | 105% | 91.6% | 97% | 95.1% | 97.7%
10 | CC(=O)[C@H]1CC[C@H]2[C@@H]3CC[C@H]4C[C@H](N)CC[C@]4(C)[C@H]3CC[C@]12C | 61.7% | 32.3% | 58.9% | 90% | 82.7% | 84.1% | 109% | 81.6% | 74.5% | 82% | 89.4% | 91% | 70.5% | 65.1% | 72.2% | 70.6% | 40.6% | 92.8% | 80.2%
11 | CC(=O)OC1CCC2(C)C(CCC3C2CC(=O)C2(C)C3CC(Sc3ccc(N(CCCl)CCCl)cc3)C2C(C)=O)C1 (centres undefined) | 77.3% | 51.5% | 49% | 84.1% | 95.6% | 84.4% | 113% | 116% | 99.6% | 110% | 74.7% | 66.7% | 80.8% | 105% | 68.4% | 74.2% | 72% | 87.2% | 32.6%
12 | N#C[Se]CCN1C(=O)c2ccccc2C1=O | 17.4% | 27.7% | 59.5% | 30.3% | 41.4% | 67.4% | 56.4% | 26.1% | 39.2% | 21.9% | 9.97% (active) | 49.9% | 34.3% | 20.8% | 23.9% | 25.4% | 9.26% (active) | 53.1% | 43%
13 | CC(C)CCC1(CCCl)C(=O)NC(=O)NC1=O | 112% | 102% | 103% | 101% | 101% | 99.4% | 102% | 108% | 116% | 106% | 102% | 105% | 102% | 97% | 98.9% | 96.4% | 100% | 107% | 108%
14 | C=CCCCN=C=S | 40.7% | 27% | 49% | 89.6% | 86.9% | 88.8% | 70.7% | 72% | 57.8% | 98% | 87.2% | 47.3% | 67.1% | 61.2% | 66.5% | 40.5% | 44.7% | 102% | 49.9%
15 | C[C@]12CC[C@H]3[C@@H](CC[C@]4(O)C[C@@H](O[C@@H]5O[C@H](CO)[C@@H](O[C@@H]6OC[C@@H](O)[C@H](O)[C@H]6O)[C@H](O)[C@H]5O)CC[C@]34C=O)[C@@]1(O)CC[C@@H]2C1=CC(=O)OC1 | -36.3% (active) | -31.7% (active) | 10% | 2.06% (active) | 31.1% | 2.78% (active) | -3.1% (active) | 18.6% | -34.5% (active) | 8.83% (active) | -66.3% (active) | 2.52% (active) | 5.05% (active) | 16.9% | 8.41% (active) | 3.61% (active) | 5.35% (active) | 38.8% | 16.9%
16 | O=C1NC(=O)C(=Cc2ccc(OCCCCC3CCCCC3)c(Cl)c2)C(=O)N1 | 96.5% | 106% | 97.7% | 101% | 98.8% | 105% | 99.9% | 104% | 106% | 105% | 107% | 91.6% | 95.1% | 102% | 98% | 88.8% | 91.3% | 102% | 104%
